# Assay results taken from publication PMC7862700, “An all-to-all approach to the identification of sequence-specific readers for epigenetic DNA modifications on cytosine”.
# Key:
# Experiment in all cases: DAPPL (digital affinity profiling via proximity ligation, sequencing); 10 mM Tris-HCl pH 7.5, 50 mM NaCl, 1 mM DTT, 4% glycerol, room temperature, 30 min; GST-TFs on glutathione beads, 16-mer random dsDNA library, 0.1% formaldehyde crosslink after washing; high values mean tight binding
# Details in all cases: protein: recombinant; tags: N-terminal GST; dsDNA, one strand shown
# FEV = biological target: T1, FEV (Homo sapiens, UniProt Q99581 1-238)
# T1 sequence: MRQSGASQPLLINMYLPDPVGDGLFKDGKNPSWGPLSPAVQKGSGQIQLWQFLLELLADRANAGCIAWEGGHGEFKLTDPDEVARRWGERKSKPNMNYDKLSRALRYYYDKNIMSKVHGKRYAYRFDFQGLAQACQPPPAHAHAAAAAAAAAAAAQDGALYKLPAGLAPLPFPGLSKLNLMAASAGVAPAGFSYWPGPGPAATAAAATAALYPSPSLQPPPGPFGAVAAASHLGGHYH
# Outline: (§1)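 Each value of binding signal is a hexamer's read frequency for a factor divided by the same hexamer's frequency in the tag-only sample. Barcoded, bead-captured GST fusions of human transcription factors made in yeast were pooled with that sample and incubated with 200 nmole of a random double-stranded 16-mer DNA library in Tris/NaCl/DTT/glycerol buffer at room temperature for 30 min. Washing, 0.1% formaldehyde crosslinking, proximity ligation, PCR and Illumina NextSeq500 sequencing followed.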
# ETV5 = ETV5 (Homo sapiens, UniProt P41161 1-510)
# Outline: as §1
# SPIC = biological target: T2, SPIC (Homo sapiens, UniProt Q8N5J4 1-248)
# T2 sequence: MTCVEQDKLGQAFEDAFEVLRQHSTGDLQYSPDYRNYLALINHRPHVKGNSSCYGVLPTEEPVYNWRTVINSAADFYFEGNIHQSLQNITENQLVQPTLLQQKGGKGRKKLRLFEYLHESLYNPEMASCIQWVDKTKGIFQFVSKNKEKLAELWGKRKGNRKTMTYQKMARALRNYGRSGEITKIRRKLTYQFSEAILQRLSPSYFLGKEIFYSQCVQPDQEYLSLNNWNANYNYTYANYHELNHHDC
# Outline: as §1
# ELF4 = ELF4 (Homo sapiens, UniProt Q99607 1-663)
# Outline: as §1
# ELK4 = biological target: T3, ELK4 (Homo sapiens, UniProt P28324-2 1-405)
# T3 sequence: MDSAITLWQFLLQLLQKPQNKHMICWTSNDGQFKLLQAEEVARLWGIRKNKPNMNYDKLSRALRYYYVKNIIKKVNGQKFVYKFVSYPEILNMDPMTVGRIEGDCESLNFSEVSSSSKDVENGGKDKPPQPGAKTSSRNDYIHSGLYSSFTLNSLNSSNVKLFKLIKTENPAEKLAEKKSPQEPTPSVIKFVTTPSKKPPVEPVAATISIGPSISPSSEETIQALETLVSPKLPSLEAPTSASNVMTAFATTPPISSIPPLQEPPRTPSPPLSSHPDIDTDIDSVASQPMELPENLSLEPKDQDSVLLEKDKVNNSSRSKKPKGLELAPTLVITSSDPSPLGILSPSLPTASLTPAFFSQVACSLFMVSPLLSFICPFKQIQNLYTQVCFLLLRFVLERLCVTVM
# Outline: as §1
# ETV2 = biological target: T4, ETV2 (Homo sapiens, UniProt O00321 1-342)
# T4 sequence: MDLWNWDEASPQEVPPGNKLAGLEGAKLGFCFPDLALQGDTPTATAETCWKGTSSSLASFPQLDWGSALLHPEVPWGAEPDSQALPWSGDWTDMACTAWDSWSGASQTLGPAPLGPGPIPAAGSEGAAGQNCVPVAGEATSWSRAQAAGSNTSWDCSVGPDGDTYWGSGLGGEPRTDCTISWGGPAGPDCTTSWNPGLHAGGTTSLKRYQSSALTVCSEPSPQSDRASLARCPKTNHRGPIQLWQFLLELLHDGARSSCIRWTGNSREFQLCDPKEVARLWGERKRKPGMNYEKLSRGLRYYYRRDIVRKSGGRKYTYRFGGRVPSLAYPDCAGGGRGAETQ
# Outline: as §1
# ELF3 = biological target: T5, ELF3 (Homo sapiens, UniProt P78545 1-371)
# T5 sequence: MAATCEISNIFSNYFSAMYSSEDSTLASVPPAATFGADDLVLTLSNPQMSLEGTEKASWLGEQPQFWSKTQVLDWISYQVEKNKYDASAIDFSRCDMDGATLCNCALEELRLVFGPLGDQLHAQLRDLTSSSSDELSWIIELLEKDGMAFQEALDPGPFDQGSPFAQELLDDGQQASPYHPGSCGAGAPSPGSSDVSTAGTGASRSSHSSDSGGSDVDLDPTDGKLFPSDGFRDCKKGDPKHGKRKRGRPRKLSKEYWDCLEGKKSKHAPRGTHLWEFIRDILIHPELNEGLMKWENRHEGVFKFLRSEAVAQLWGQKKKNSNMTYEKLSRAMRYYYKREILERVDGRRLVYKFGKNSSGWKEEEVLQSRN
# Outline: as §1
# ETV1 = ETV1 (Homo sapiens, UniProt P50549 1-477)
# Outline: as §1
# ETV5, sequence (P41161 whole entry): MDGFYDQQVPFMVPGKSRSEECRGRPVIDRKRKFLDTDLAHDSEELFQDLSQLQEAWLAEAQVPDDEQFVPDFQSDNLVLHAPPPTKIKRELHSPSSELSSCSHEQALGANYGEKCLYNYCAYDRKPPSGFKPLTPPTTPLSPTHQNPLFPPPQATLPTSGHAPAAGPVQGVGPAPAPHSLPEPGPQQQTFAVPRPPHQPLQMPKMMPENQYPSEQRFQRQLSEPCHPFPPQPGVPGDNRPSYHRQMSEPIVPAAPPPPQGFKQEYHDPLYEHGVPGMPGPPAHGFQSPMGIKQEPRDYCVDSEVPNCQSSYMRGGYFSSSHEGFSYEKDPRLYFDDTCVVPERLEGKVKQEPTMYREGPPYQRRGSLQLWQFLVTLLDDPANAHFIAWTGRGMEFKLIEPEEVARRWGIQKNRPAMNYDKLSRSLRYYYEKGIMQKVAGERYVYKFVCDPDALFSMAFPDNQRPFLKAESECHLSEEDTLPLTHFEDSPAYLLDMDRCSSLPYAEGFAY
# ELF4, sequence (Q99607 whole entry): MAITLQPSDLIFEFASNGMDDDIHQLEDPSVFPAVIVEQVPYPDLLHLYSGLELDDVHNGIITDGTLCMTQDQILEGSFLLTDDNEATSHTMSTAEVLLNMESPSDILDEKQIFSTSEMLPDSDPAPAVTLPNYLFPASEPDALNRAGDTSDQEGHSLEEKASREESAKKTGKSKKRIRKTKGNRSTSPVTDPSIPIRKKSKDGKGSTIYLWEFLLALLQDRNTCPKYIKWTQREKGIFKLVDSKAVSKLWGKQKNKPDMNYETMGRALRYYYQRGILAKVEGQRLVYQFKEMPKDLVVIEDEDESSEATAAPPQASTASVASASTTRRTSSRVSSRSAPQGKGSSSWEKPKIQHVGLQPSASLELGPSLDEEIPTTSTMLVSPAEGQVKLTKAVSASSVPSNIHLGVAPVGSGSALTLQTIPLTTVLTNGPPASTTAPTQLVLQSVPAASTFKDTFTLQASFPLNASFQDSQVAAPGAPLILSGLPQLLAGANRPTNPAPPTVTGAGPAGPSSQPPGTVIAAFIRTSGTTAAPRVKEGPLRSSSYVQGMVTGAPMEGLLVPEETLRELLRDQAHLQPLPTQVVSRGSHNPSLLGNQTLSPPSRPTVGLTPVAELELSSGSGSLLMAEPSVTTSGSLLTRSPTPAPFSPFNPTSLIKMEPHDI
# ETV1, sequence (P50549 whole entry): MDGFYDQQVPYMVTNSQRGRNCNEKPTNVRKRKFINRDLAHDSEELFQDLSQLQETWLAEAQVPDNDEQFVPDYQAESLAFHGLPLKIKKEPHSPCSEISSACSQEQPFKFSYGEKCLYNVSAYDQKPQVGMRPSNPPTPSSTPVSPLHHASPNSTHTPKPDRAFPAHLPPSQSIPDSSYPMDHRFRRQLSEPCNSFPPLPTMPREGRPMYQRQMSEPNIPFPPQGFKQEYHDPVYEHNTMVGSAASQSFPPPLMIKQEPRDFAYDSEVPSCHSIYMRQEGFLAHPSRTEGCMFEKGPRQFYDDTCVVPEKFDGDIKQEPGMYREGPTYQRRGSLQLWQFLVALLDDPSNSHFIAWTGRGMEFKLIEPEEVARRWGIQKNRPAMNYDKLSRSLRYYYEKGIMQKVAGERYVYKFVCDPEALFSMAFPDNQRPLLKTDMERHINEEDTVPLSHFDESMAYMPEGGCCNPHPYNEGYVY
sequence,measurement,setting,value
CCCCAC,binding signal,FEV,"1.29 fold enrichment (6-mer frequency, TF over GST control)"
same,binding signal,ETV5,"1.18 fold enrichment (6-mer frequency, TF over GST control)"
same,binding signal,SPIC,"1.33 fold enrichment (6-mer frequency, TF over GST control)"
same,binding signal,ELF4,"1.28 fold enrichment (6-mer frequency, TF over GST control)"
same,binding signal,ELK4,"1.36 fold enrichment (6-mer frequency, TF over GST control)"
same,binding signal,ETV2,"1.2 fold enrichment (6-mer frequency, TF over GST control)"
same,binding signal,ELF3,"1.25 fold enrichment (6-mer frequency, TF over GST control)"
same,binding signal,ETV1,"1.11 fold enrichment (6-mer frequency, TF over GST control)"
GCTGTT,binding signal,FEV,"1.16 fold enrichment (6-mer frequency, TF over GST control)"
same,binding signal,ETV5,"1.07 fold enrichment (6-mer frequency, TF over GST control)"
same,binding signal,SPIC,"1.25 fold enrichment (6-mer frequency, TF over GST control)"
same,binding signal,ELF4,"1.18 fold enrichment (6-mer frequency, TF over GST control)"
same,binding signal,ELK4,"1.24 fold enrichment (6-mer frequency, TF over GST control)"
same,binding signal,ETV2,"1.1 fold enrichment (6-mer frequency, TF over GST control)"
same,binding signal,ELF3,"1.17 fold enrichment (6-mer frequency, TF over GST control)"
same,binding signal,ETV1,"1.21 fold enrichment (6-mer frequency, TF over GST control)"
CCGGGT,binding signal,FEV,"1.02 fold enrichment (6-mer frequency, TF over GST control)"
same,binding signal,ETV5,"1.26 fold enrichment (6-mer frequency, TF over GST control)"
same,binding signal,SPIC,"1.19 fold enrichment (6-mer frequency, TF over GST control)"
same,binding signal,ELF4,"1.15 fold enrichment (6-mer frequency, TF over GST control)"
same,binding signal,ELK4,"1.09 fold enrichment (6-mer frequency, TF over GST control)"
same,binding signal,ETV2,"1.15 fold enrichment (6-mer frequency, TF over GST control)"
same,binding signal,ELF3,"1.12 fold enrichment (6-mer frequency, TF over GST control)"
same,binding signal,ETV1,"1.17 fold enrichment (6-mer frequency, TF over GST control)"
CACTGT,binding signal,FEV,"1.09 fold enrichment (6-mer frequency, TF over GST control)"
same,binding signal,ETV5,"1.1 fold enrichment (6-mer frequency, TF over GST control)"
same,binding signal,SPIC,"1.19 fold enrichment (6-mer frequency, TF over GST control)"
same,binding signal,ELF4,"1.15 fold enrichment (6-mer frequency, TF over GST control)"
same,binding signal,ELK4,"1.17 fold enrichment (6-mer frequency, TF over GST control)"
same,binding signal,ETV2,"1.25 fold enrichment (6-mer frequency, TF over GST control)"
same,binding signal,ELF3,"1.04 fold enrichment (6-mer frequency, TF over GST control)"
same,binding signal,ETV1,"1.11 fold enrichment (6-mer frequency, TF over GST control)"
CAAATG,binding signal,FEV,"1.11 fold enrichment (6-mer frequency, TF over GST control)"
same,binding signal,ETV5,"1.09 fold enrichment (6-mer frequency, TF over GST control)"
same,binding signal,SPIC,"1.01 fold enrichment (6-mer frequency, TF over GST control)"
same,binding signal,ELF4,"1.15 fold enrichment (6-mer frequency, TF over GST control)"
same,binding signal,ELK4,"1.11 fold enrichment (6-mer frequency, TF over GST control)"
same,binding signal,ETV2,"1.19 fold enrichment (6-mer frequency, TF over GST control)"
same,binding signal,ELF3,"1.15 fold enrichment (6-mer frequency, TF over GST control)"
same,binding signal,ETV1,"1.19 fold enrichment (6-mer frequency, TF over GST control)"
AGCGAC,binding signal,FEV,"1.19 fold enrichment (6-mer frequency, TF over GST control)"
same,binding signal,ETV5,"1.13 fold enrichment (6-mer frequency, TF over GST control)"
same,binding signal,SPIC,"1.19 fold enrichment (6-mer frequency, TF over GST control)"
same,binding signal,ELF4,"1.19 fold enrichment (6-mer frequency, TF over GST control)"
same,binding signal,ELK4,"1.25 fold enrichment (6-mer frequency, TF over GST control)"
same,binding signal,ETV2,"1.22 fold enrichment (6-mer frequency, TF over GST control)"
same,binding signal,ELF3,"1.01 fold enrichment (6-mer frequency, TF over GST control)"
same,binding signal,ETV1,"1.12 fold enrichment (6-mer frequency, TF over GST control)"
CTCACC,binding signal,FEV,"1.2 fold enrichment (6-mer frequency, TF over GST control)"
same,binding signal,ETV5,"1.16 fold enrichment (6-mer frequency, TF over GST control)"
same,binding signal,SPIC,"1.25 fold enrichment (6-mer frequency, TF over GST control)"
same,binding signal,ELF4,"1.28 fold enrichment (6-mer frequency, TF over GST control)"
same,binding signal,ELK4,"1.2 fold enrichment (6-mer frequency, TF over GST control)"
same,binding signal,ETV2,"1.17 fold enrichment (6-mer frequency, TF over GST control)"
same,binding signal,ELF3,"1.33 fold enrichment (6-mer frequency, TF over GST control)"
same,binding signal,ETV1,"1.25 fold enrichment (6-mer frequency, TF over GST control)"
TGCATG,binding signal,FEV,"1.04 fold enrichment (6-mer frequency, TF over GST control)"
same,binding signal,ETV5,"1.15 fold enrichment (6-mer frequency, TF over GST control)"
same,binding signal,SPIC,"1.27 fold enrichment (6-mer frequency, TF over GST control)"
same,binding signal,ELF4,"1.08 fold enrichment (6-mer frequency, TF over GST control)"
same,binding signal,ELK4,"1.05 fold enrichment (6-mer frequency, TF over GST control)"
same,binding signal,ETV2,"1.08 fold enrichment (6-mer frequency, TF over GST control)"
same,binding signal,ELF3,"1.02 fold enrichment (6-mer frequency, TF over GST control)"
same,binding signal,ETV1,"1.06 fold enrichment (6-mer frequency, TF over GST control)"
CGTAAC,binding signal,FEV,"1.09 fold enrichment (6-mer frequency, TF over GST control)"
same,binding signal,ETV5,"1.1 fold enrichment (6-mer frequency, TF over GST control)"
same,binding signal,SPIC,"1.27 fold enrichment (6-mer frequency, TF over GST control)"
same,binding signal,ELF4,"1.23 fold enrichment (6-mer frequency, TF over GST control)"
same,binding signal,ELK4,"1.13 fold enrichment (6-mer frequency, TF over GST control)"
same,binding signal,ETV2,"1.12 fold enrichment (6-mer frequency, TF over GST control)"
same,binding signal,ELF3,"1.18 fold enrichment (6-mer frequency, TF over GST control)"
same,binding signal,ETV1,"1.13 fold enrichment (6-mer frequency, TF over GST control)"
GTGACC,binding signal,FEV,"1.36 fold enrichment (6-mer frequency, TF over GST control)"
same,binding signal,ETV5,"1.22 fold enrichment (6-mer frequency, TF over GST control)"
same,binding signal,SPIC,"1.34 fold enrichment (6-mer frequency, TF over GST control)"
same,binding signal,ELF4,"1.27 fold enrichment (6-mer frequency, TF over GST control)"
same,binding signal,ELK4,"1.36 fold enrichment (6-mer frequency, TF over GST control)"
same,binding signal,ETV2,"1.12 fold enrichment (6-mer frequency, TF over GST control)"
same,binding signal,ELF3,"1.3 fold enrichment (6-mer frequency, TF over GST control)"
same,binding signal,ETV1,"1.24 fold enrichment (6-mer frequency, TF over GST control)"
TACCGG,binding signal,FEV,"2.1 fold enrichment (6-mer frequency, TF over GST control)"
same,binding signal,ETV5,"1.68 fold enrichment (6-mer frequency, TF over GST control)"
same,binding signal,SPIC,"1.43 fold enrichment (6-mer frequency, TF over GST control)"
same,binding signal,ELF4,"1.51 fold enrichment (6-mer frequency, TF over GST control)"
same,binding signal,ELK4,"1.4 fold enrichment (6-mer frequency, TF over GST control)"
same,binding signal,ETV2,"1.5 fold enrichment (6-mer frequency, TF over GST control)"
same,binding signal,ELF3,"1.78 fold enrichment (6-mer frequency, TF over GST control)"
same,binding signal,ETV1,"1.73 fold enrichment (6-mer frequency, TF over GST control)"
GTAGCA,binding signal,FEV,"1.07 fold enrichment (6-mer frequency, TF over GST control)"
same,binding signal,ETV5,"1.13 fold enrichment (6-mer frequency, TF over GST control)"
same,binding signal,SPIC,"1.16 fold enrichment (6-mer frequency, TF over GST control)"
same,binding signal,ELF4,"1.07 fold enrichment (6-mer frequency, TF over GST control)"
same,binding signal,ELK4,"1.06 fold enrichment (6-mer frequency, TF over GST control)"
same,binding signal,ETV2,"1.11 fold enrichment (6-mer frequency, TF over GST control)"
same,binding signal,ELF3,"1.01 fold enrichment (6-mer frequency, TF over GST control)"
same,binding signal,ETV1,"1.11 fold enrichment (6-mer frequency, TF over GST control)"
